# Test system: T1, p38-gamma
# T1 construct: gene MAPK12
# Details: concentration: 1 μM, replicates: in singlicate; n = 1
# 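Note: KINOMEscan kinase panel screen.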
row,Compound,%Inh [%]
1,Cl.Cn1ccc(-c2cccc(Nc3ccnc4cc(-c5nccs5)ccc34)c2)n1 [GW525701],14
2,CNc1nccc(-c2c(-c3ccc(F)cc3)ncn2C2CCN(C)CC2)n1 [SB-222903],0
3,CC(C)(C)OC(=O)NC1CCCN(c2cc(-c3ccc4c(N)n[nH]c4c3)nc(N)n2)C1 (stereo not drawn) [GSK2286096],0
4,Clc1cccc(-c2nc(Nc3ccncc3)c3ccccc3n2)c1 [GW873004],0
5,O=C(Nc1n[nH]c2nc(-c3ccco3)c(Br)cc12)c1ccc(CN2CCCC2)cc1.O=C(O)[C@H](O)[C@@H](O)C(=O)O [SB-742352],10
6,FC(F)(F)c1ccc(-c2nn3ncccc3c2-c2ccnc(Nc3cccc(C(F)(F)F)c3)n2)cc1 [GW828205],41
7,CC(C)N1CCC(n2cnc(-c3ccc(F)cc3)c2-c2ccnc(N)n2)CC1 [SB-223132],60
8,Cn1ccc2ncnc(Oc3ccc(NC(=O)Nc4cccnc4)c(Cl)c3)c21,21
9,Cc1ccc(NC(=O)c2cccc(C#N)c2)cc1-c1ccc(C(=O)Nc2ccncc2)cc1 [GSK1398463],26
10,O=C(c1ccc(-c2cc(-c3c[nH]nc3-c3ccccn3)ccn2)cc1)N1CCCC1 [GW792479],66
11,Cc1cc(N2CCC(NS(=O)(=O)c3ccc(F)cc3)CC2)nc(Nc2cccc(C#N)c2)n1.O=C(O)C(F)(F)F [GSK1653537],0
12,O=C(Nc1ccccc1)Nc1ccc(Oc2ccc3nccn3n2)cc1,30

# Reference: paper PMC5540273 (PLoS ONE, 2017)
